Inconclusive results are not listed. Calls of active or inactive are those of the source. How the source made its calls: active means hit-call score of the fitted dose curve at least 0.9, where 1 is the maximum; inconclusive means response in the unintended direction; inactive means score below 0.9.

What is called AC50 is the concentration giving half of the maximal activity seen.

The target in the test is Estrogen receptor (Homo sapiens) (UniProt P03372). The experiment in a line: NVS_NR_hER: NovaScreen (NVS) Nuclear Receptor Binding Assay for human Estrogen Receptor (ER) (AID 2283348). On the procedure: NVS_NR_hER is a biochemical, single-readout assay that uses extracted gene-proteins from MCF7 in a cell-free assay. Measurements were taken 18 hours after chemical dosing in a 96-well plate.NVS_NR_hER is one of one assay component(s) measured or calculated from the NVS_NR_hER assay. It is designed to make measurements of radioligand binding, a form of binding reporter, as detected with scintillation counting signals by Lysate-based radiodetection technology.Data from the assay component NVS_NR_hER was analyzed into 1 assay endpoint. This assay endpoint, NVS_NR_hER, was analyzed in the positive analysis fitting direction relative to DMSO as the negative control and baseline of activity. Using a type of binding reporter, loss-of-signal activity can be used to understand changes in the binding as they relate to the gene ESR1. Furthermore, this assay endpoint can be referred to as a primary readout, because the performed assay has only produced 1 assay endpoint. To generalize the intended target to other relatable targets, this assay endpoint is annotated to the nuclear receptor intended target family, where the subfamily is steroidal.
Estrogen receptor (Homo sapiens), sequence (P03372 whole entry, looked up): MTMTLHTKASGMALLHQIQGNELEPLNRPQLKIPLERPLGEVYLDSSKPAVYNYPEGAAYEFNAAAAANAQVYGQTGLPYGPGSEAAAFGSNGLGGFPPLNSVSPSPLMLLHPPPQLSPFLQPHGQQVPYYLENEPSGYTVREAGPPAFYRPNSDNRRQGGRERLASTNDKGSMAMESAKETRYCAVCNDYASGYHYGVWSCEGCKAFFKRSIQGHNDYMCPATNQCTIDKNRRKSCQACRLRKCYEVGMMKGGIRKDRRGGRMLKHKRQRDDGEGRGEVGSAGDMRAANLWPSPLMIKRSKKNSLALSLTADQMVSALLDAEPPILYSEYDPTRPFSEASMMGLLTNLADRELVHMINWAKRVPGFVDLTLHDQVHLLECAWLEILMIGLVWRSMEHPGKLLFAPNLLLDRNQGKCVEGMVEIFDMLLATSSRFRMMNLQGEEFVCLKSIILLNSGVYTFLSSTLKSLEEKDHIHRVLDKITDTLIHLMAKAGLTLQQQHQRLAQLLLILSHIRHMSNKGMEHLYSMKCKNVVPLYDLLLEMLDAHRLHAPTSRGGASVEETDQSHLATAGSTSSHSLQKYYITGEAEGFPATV
Binding assays used specific radioligands (tritiated, iodinated) with non-radioactive competitive displacement ligands in agonist or antagonist protocols (as indicated) and various reference compounds and inhibitors to titrate specific binding to receptors and transporters. Most enzyme assays (CYPs, kinases, phosphatases, proteases, HDACs) used recombinant protein and specific substrates (fluorescence mostly, some colorimetric and radioactive) and inhibitors, followed by a biochemical separation of substrate and product. All assays for the biochemical HTS were initially run in duplicate at a single concentration (10 uM for CYP450 assays and 25 uM for all others). […] Each assay was run with positive and negative controls, and concurrent controls on every plate. The follow-up (secondary) screen tested active chemical-pairs in concentration series, as well as a few additional assays not tested in the primary screen, some selected negative inactives, and several cases re-run in the concentration series for confirmatory purposes.
`Nc1nc(N)c2nc(-c3ccccc3)c(N)nc2n1`: the compound was called inactive.
On the same count and under the same terms, to `CC(=O)CC(=O)OC(C)(C)C` belongs “inactive”; to `c1cc(N(CC2CO2)CC2CO2)ccc1Cc1ccc(N(CC2CO2)CC2CO2)cc1` (configuration not stated), “inactive”.
For the compound `Oc1ccc2c(c1)Cc1ccccc1-2`, the AC50 was 25 µM (active).
Regarding `CC(=O)O[C@]1(C(C)=O)CC[C@H]2[C@@H]3C=C(C)C4=CC(=O)CC[C@]4(C)[C@H]3CC[C@@]21C`, the compound was classed as inactive.
Same read-out and setting: to `Cc1cc(Br)ccc1NC(=O)CCl` belongs “inactive”.
Consider `Oc1ccc(Oc2ccccc2)cc1`, for which the concentration at half-maximal activity (AC50) is 6.92 µM (active).
With `O=[N+]([O-])c1cc[n+]([O-])cc1`, the call was inactive.
The same measure, in the same setting: to `Cc1oc(C)c(C(=O)Nc2ccccc2)c1C` belongs “inactive”.
Same read-out and setting: to `O=[N+]([O-])c1ccc(ON=Cc2cc(Br)c(O)c(Br)c2)c([N+](=O)[O-])c1` belongs “inactive”.
On the same count and under the same terms, to `CC(=O)CCc1ccc(OC(C)=O)cc1` belongs “inactive”.
In the case of `CC(O)(c1ccc(Cl)cc1)c1ccc(Cl)cc1`, the compound was classed as inactive.
On the same count and under the same terms, in the case of `SC1CCCC1` it was “inactive”; in that of `CCCCCCCCOCCCN`, “inactive”.
Still for that read-out and setting: in the case of `CC(C)CC(=O)C1C(=O)c2ccccc2C1=O` it was “inactive”; in that of `CCN(Cc1cccc(S(=O)(=O)O)c1)c1ccccc1`, “inactive”; in that of `CC1(O)CSC(C)(O)CS1` (configuration not stated), “inactive”.
On the same count and under the same terms, to `COC(=O)CCCC(=O)O` belongs “inactive”; to `CC(C)(C)C(=O)C(=O)O`, “inactive”; to `CCCCCCCCCCCCSC#N`, “inactive”.
For the compound `O=S(=O)(O)c1cc(Cl)c(Cl)cc1Cl`, the compound was classed as inactive.
Consider `CCOc1nc2cccc(C(=O)OC(C)OC(=O)OC3CCCCC3)c2n1Cc1ccc(-c2ccccc2-c2nn[nH]n2)cc1` (configuration not stated), for which the compound was called inactive.
